Measurements published in publication PMC5540273 (PLoS ONE, 2017).

Key:
Conditions in all cases: concentration: 1 μM,replicates: in singlicate; n = 1
[1] = test system: JAK1(JH2domain-pseudokinase)
[2] = test system: JAK2(JH1domain-catalytic)
[3] = test system: JAK3(JH1domain-catalytic)
JNK1 = test system: T1, JNK1
T1 construct: gene MAPK8

JNK2 = test system: T2, JNK2
T2 construct: gene MAPK9

JNK3 = test system: T3, JNK3
T3 construct: gene MAPK10

KIT-autoinhibited = test system: KIT-autoinhibited
KIT = test system: KIT
LATS1 = test system: LATS1
LATS2 = test system: LATS2
LCK = test system: LCK
LIMK1 = test system: LIMK1
LIMK2 = test system: LIMK2
LKB1 = test system: T4, LKB1
T4 construct: gene STK11

LOK = test system: T5, LOK
T5 construct: gene STK10

LRRK2 = test system: LRRK2
LTK = test system: LTK
LYN = test system: LYN
LZK = test system: T6, LZK
T6 construct: gene MAP3K13

MAK = test system: MAK
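Also: KINOMEscan kinase panel screen.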

SMILES	%Inh [1] [%]	%Inh [2] [%]	%Inh [3] [%]	%Inh (JNK1) [%]	%Inh (JNK2) [%]	%Inh (JNK3) [%]	%Inh (KIT-autoinhibited) [%]	%Inh (KIT) [%]	%Inh (LATS1) [%]	%Inh (LATS2) [%]	%Inh (LCK) [%]	%Inh (LIMK1) [%]	%Inh (LIMK2) [%]	%Inh (LKB1) [%]	%Inh (LOK) [%]	%Inh (LRRK2) [%]	%Inh (LTK) [%]	%Inh (LYN) [%]	%Inh (LZK) [%]	%Inh (MAK) [%]
Cc1n[nH]c2cc(Nc3ccnc(Nc4cccc(CN5CCOCC5)c4)n3)ccc12 [GW682569]	98.8	99.4	79	96.2	58	85	28	97.7	0	0	71	9	5	17	0	0	1	25	31	20
NC(=O)Nc1sc(-c2ccc(F)cc2)cc1C(N)=O [GW789449]	100	99.1	96.1	55	0	20	48	65	2	0	32	3	24	0	22	0	35	0	0	0
COc1cc2c(Nc3ccc(NC(=O)c4ccccc4)cc3)ncnc2cc1OCCCN1CCOCC1 [GSK301329]	0	0	0	0	19	12	41	99.1	0	0	87	3	0	0	77	33	27	52	55	0
Cn1ccc2ncnc(Oc3ccc(NC(=O)Nc4cncc(C(F)(F)F)c4)c(Cl)c3)c21	0	0	0	0	0	0	17	99.9	0	0	50	0	0	0	99.2	0	16	32	0	0
Cn1ccc2ncnc(Oc3ccc(NC(=O)Nc4cc(C(C)(C)C)on4)c(Cl)c3)c21	0	8	6	12	48	7	30	100	20	25	98.2	13	17	0	99.9	3	39	95.4	0	0
COc1cc(Nc2nccc(N3CCC(NC(=O)c4cccc(C#N)c4)C3)n2)cc(OC)c1OC (stereo not drawn) [GSK1379751]	2	98	22	30	15	33	0	43	0	0	0	92.6	17	0	0	0	2	0	33	7
O=C(Nc1ccc(Oc2ccc3nc(NC(=O)C4CC4)cn3n2)c(F)c1)c1cccn(-c2ccccc2)c1=O	0	0	0	0	0	0	0	100	0	0	0	33	29	0	99.5	0	29	36	0	10
CC(=O)Nc1ccc(-c2cc3ncnc(SCC(=O)O)c3s2)cc1	7	0	17	7	0	0	26	79	0	20	1	0	0	0	5	0	0	9	0	52
CN1CCN(CCNc2nc3cc(Oc4ccc(NC(=O)Nc5cc(C(F)(F)F)ccc5F)cc4)ccc3[nH]2)CC1.Cl.Cl [GW768504]	15	5	0	0	0	0	4	99.8	0	0	22	0	2	38	95.2	0	19	12	0	13
CC(C)c1nc(-c2cccc(NS(=O)(=O)c3ccccc3)c2)c(-c2ccnc(Nc3ccc4c(c3)CN(C)CC4)n2)s1 [GSK1649598]	0	20	75	84	87	94	21	99.9	6	27	99.8	100	100	0	97.5	0	5	98	45	53
CC(C(=O)NC1CCN(c2ccnc(Nc3ccc(F)cc3)n2)C1)c1ccc(Cl)cc1 (stereo not drawn) [GSK1379713]	0	7	0	2	0	0	0	10	0	0	22	0	0	0	0	14	0	0	0	12
COC(=O)c1cccc(NC(=O)NC2CCN(c3ccnc(NCc4ccc(F)cc4)n3)CC2)c1 [GSK1379860]	0	6	0	7	23	3	0	7	0	0	4	4	0	0	0	8	0	0	0	28
COC(=O)c1cccc(NC(=O)NC2CCN(c3ccnc(Nc4cc(OC)c(OC)c(OC)c4)n3)C2)c1 (stereo not drawn) [GSK1379767]	13	82	0	16	20	28	0	77	0	17	7	0	35	0	45	0	83	0	54	36
CS(=O)(=O)Nc1ccc(-c2ccnc3[nH]ccc23)cc1 [GSK993273]	9	97.7	97.1	49	27	28	0	59	42	82	25	0	13	0	0	35	0	0	8	0
CCNCC(Cc1ccccc1)NC(=O)c1cc(Br)c(-c2ccnc3[nH]ccc23)s1.Cl.Cl (stereo not drawn) [GSK1383280]	0	82	87	33	10	1	0	50	43	82	11	21	23	0	0	0	0	0	0	44
Cc1ccc(CC(=O)N2CCc3cc(-c4cn(C)c5ncnc(N)c45)ccc32)cc1 [GSK2634758]	0	0	0	13	12	0	0	98.6	0	9	38	0	0	19	87	0	24	23	24	4
O=C(Nc1ccccc1)c1cccc(Oc2ccc3nccn3n2)c1	10	10	6	8	1	6	8	98.4	0	91.6	13	12	23	0	7	0	20	4	0	32

SMILES	%Inh [1] [%]	%Inh [2] [%]	%Inh [3] [%]	%Inh (JNK1) [%]	%Inh (JNK2) [%]	%Inh (JNK3) [%]	%Inh (KIT-autoinhibited) [%]	%Inh (KIT) [%]	%Inh (LATS1) [%]	%Inh (LATS2) [%]	%Inh (LCK) [%]	%Inh (LIMK1) [%]	%Inh (LIMK2) [%]	%Inh (LKB1) [%]	%Inh (LOK) [%]	%Inh (LRRK2) [%]	%Inh (LTK) [%]	%Inh (LYN) [%]	%Inh (LZK) [%]	%Inh (MAK) [%]
C[C@@H]1CNc2c(sc3ccc4nc(-c5ccncc5)ccc4c23)C(=O)N1	64	0	78	0	0	0	7	34	0	24	13	0	0	0	14	100	65	6	0	0
C[C@@H]1CCN(C(=O)N2CCCC2)C[C@@H]1N(C)c1ncnc2[nH]ccc12	31	100	99.6	14	8	3	23	0	0	10	41	0	0	0	0	0	100	0	22	14
CCn1c(-c2nonc2N)nc2cncc(CNC3CCNCC3)c21.Cl [SB-747651]	0	19	0	25	6	3	0	0	0	53	0	14	13	0	0	43	25	0	8	29
Cc1ccc(C(=O)Nc2ccc(Oc3ccc4nc(NC(=O)C5CC5)cn4c3)c(F)c2)c(=O)n1-c1ccccc1	0	81	15	0	0	0	24	100	14	0	99.2	42	21	34	99.9	0	38	57	0	0
CCOC(=O)N1CCC(n2cnc(-c3ccc(F)cc3)c2-c2ccnc(N)n2)CC1 [SB-219952]	42	32	0	77	96.8	98.4	8	40	0	0	0	8	13	15	100	0	17	9	15	0
O=C(Nc1n[nH]c2cc(-c3ccco3)ccc12)C1CC1 [SB-737447]	63	27	30	38	17	32	7	23	0	10	3	0	0	0	3	0	0	0	0	4
OCCn1cc(-c2cnc3nnn(Cc4ccc5ncccc5c4)c3n2)cn1	10	0	0	10	0	0	0	0	0	24	0	0	0	3	18	0	8	0	0	0
CC(=O)Nc1nc2cnc(Nc3cc(NC(=O)c4cccc(CC(C)(C)C#N)c4)ccc3C)nc2s1	25	0	0	33	41	43	36	100	7	47	72	0	2	1	55	9	2	58	15	0
CCN1CCN(CCCC(=O)Nc2n[nH]c3nc(-c4ccc(O)cc4)c(Br)cc23)CC1 [SB-731579]	0	80	87	55	38	34	15	31	0	0	66	0	0	23	13	0	20	0	0	35
COc1cc2ncn(-c3cc(OCC4CCCCC4)c(C(N)=O)s3)c2cc1OC [GSK204559]	0	0	0	20	27	19	0	31	0	7	37	2	13	0	63	20	10	0	0	18
CN(c1ccc2c(c1)nc(NCc1ccc(F)cc1)n2C)c1ccnc(Nc2ccc(CS(C)(=O)=O)cc2)n1.Cl [GW813244]	56	54	100	42	39	0	69	99.9	10	0	67	33	0	29	99.5	0	48	68	0	2
Cc1ccn2nc(-c3ccc(F)cc3)c(-c3ccncc3)c2c1.Cl [GW457859]	75	50	0	43	91.4	93.4	0	26	2	0	12	0	0	10	0	0	0	0	44	17
Cc1nnc(-c2ccc3occ(-c4ccc(S(C)=O)cc4)c3n2)o1 (stereo not drawn)	0	0	0	0	0	0	0	0	0	0	0	0	0	3	0	0	0	0	0	0
C[C@@H](Oc1cc(-n2cnc3cc(-c4cnn(C)c4)ccc32)sc1C(N)=O)c1ccccc1Cl [GSK580432]	0	86	96.9	0	31	16	0	96.4	0	2	94.8	0	0	57	99.9	68	25	38	0	0
Cc1cccc(-c2nc(Nc3ccncc3)c3sccc3n2)n1 [GW869641]	90.2	67	57	46	85	94.6	21	22	11	33	20	11	5	0	79	0	35	18	4	0
COc1cccc(C2=C(Nc3cccc(Cl)c3)C(=O)NC2=O)c1 [SB-341556]	0	45	92.9	25	44	32	0	14	0	0	15	67	0	0	9	83	86	0	0	0
